Screening data from PubChem BioAssay.
Most compounds without a hit are left out; they make up all but 3.2% or so of the library.
SSB-PriA inh: K. pneumoniae PriA-SSBct interaction inhibition. AID 1272365. inhibition, % at 33 µM. 430,000 compounds, 0.6% hits. AlphaScreen SSBct-PriA binding, biotinylated peptide; in the data active = inhibition mostly above about 37%, no sharp cut-off; inactive = mostly below about 20%;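 also: plate controls were negative control peptide for no effect and reference peptide for full effect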
Mtb FBA inh: Mtb fructose-bisphosphate aldolase inhibition; 360,000 compounds, 2.3% hits; AID 588726; purified M. tuberculosis FBA, fluorescence read-out; P9WQA3; inhibition, % at 1 µM; in the data active = inhibition above about 27%;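 also: 0% = vehicle and 100% = reference inhibitor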
Mtb bLac sens: beta-lactam sensitization of Mtb H37Rv; M. tuberculosis H37Rv growth with meropenem, percent inhibition; inhibition, % at 25 µM; 330,000 compounds, 0.27% hits; call rule not given here;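 also: growth measured after seven days incubation then overnight dye step; 0% = bacteria only wells and 100% = bacteria with antibiotic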
UGM FP inh: blocks M. tuberculosis UGM enzyme. inhibition, % at 10 µM. P9WIQ1. purified UGM, fluorescence polarization probe displacement. 320,000 compounds, 0.06% hits; in the data active = inhibition above about 10%, passing the limit was not always enough
Target sequence (P9WIQ1 whole entry, looked up): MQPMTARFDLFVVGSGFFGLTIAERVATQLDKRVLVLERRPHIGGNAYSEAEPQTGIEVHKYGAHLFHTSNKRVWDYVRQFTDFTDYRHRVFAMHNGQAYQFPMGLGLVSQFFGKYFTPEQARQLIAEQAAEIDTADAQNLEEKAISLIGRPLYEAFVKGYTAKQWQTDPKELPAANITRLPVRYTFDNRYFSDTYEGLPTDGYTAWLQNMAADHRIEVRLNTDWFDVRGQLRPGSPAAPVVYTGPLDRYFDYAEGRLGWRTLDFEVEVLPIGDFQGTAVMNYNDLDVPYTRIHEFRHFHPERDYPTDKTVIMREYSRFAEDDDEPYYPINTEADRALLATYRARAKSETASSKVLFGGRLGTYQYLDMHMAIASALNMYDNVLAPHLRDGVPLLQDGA
Rv3671c protease: inhibits the M. tuberculosis serine protease Rv3671c. P9WHR9. inhibition, % at 5.96 µM. 320,000 compounds, 0.048% hits; in the data active = inhibition above about 38%;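 also: extracellular domain of Rv3671c used as enzyme; 0% = enzyme with DMSO and 100% = no enzyme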
GDH-TPI inh: inhibits GDH-TPI coupling enzymes, artifact for Mtb FBA screen; GDH-TPI coupled enzyme counterscreen, NADH absorbance; inhibition, % at 4.8 µM; 360,000 compounds, 1.2% hits; AID 588335; in the data active = inhibition above about 30%;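 also: 0% = DMSO wells and 100% = wells lacking the enzyme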
* = called active by the depositor; i = inactive; · = no result shown; + = active, no number.

SMILES	SSB-PriA inh	Mtb FBA inh	Mtb bLac sens	UGM FP inh	Rv3671c protease	GDH-TPI inh
CCC(C)Nc1c([N+](=O)[O-])cc(C)cc1[N+](=O)[O-] (stereo not given)	53*	-5	2	0	1	4
Cc1cc2cc(CCNC(=S)Nc3ccccc3F)c(=O)[nH]c2cc1C	10	·	·	·	·	·
COc1ccc(C=C2NC(=O)NC2=O)cc1O	·	-2	·	·	·	43*
Nc1ccc(-c2nc3cc([N+](=O)[O-])ccc3o2)cc1	-10	0	1	2	-6	42*
N#Cc1c(-c2ccccc2)c(-c2ccccc2)nn(CC(=O)NNC(=O)Nc2ccc(Cl)c(Cl)c2)c1=O	52*	-1	100	4	-256	10
CCOc1cc(C2NN=C(c3ccc(C)cc3)S2)ccc1O (stereo not given)	-12	4	99	1	6	34*
O=C(/C=C/c1ccccc1Cl)Nc1ccc2c(c1)C(=O)NC2=O	-5	12	1	0	-86	37*
O=C(C[n+]1ccccc1)NN=Cc1cc(Br)cc(Br)c1O	57*	·	·	·	·	·
CCS(=O)(=O)c1nc(S(=O)(=O)c2ccc(C)cc2)c(N2CCCCCC2)s1	·	-2	·	·	·	17
NS(=O)(=O)c1ccc(CCNC(=O)C(=O)NC[C@@H](c2ccco2)N2CCN(c3ccccc3F)CC2)cc1	1	·	·	·	·	·
CCN(CC)CCOC(=O)c1ccc(NC(=O)CCCN2C(=O)/C(=C\c3cccs3)SC2=S)cc1	42*	-4	51	0	-21	12
Cc1nc2ccccn2c1C(=O)N/N=C/c1ccccc1	·	-2	-3	-2	2	15
COc1ccc(/C(C)=N/NC(=O)C2CC2)cc1	·	1	9	0	-4	-1
CCN1CCN(c2ncc(C(=O)Nc3ccccc3C(=O)OC)c3ccccc23)CC1	-11	9	-8	1	9	31*
O=C(CSc1nnc2scc(-c3ccc(Cl)cc3)n12)Nc1ccc2c(c1)OCCO2	-20	·	·	·	·	·
COCCNC(=O)Cc1ccc(-n2c(=O)c3ccccc3n(Cc3ccccc3)c2=O)cc1	-7	·	·	·	·	·
CCN1CCN(c2cc(N3CCc4ccccc4C3)c([N+](=O)[O-])cc2F)CC1	83*	·	·	·	·	·
CC(=NNC(=O)c1nnn(-c2nonc2N)c1CN(C)c1ccccc1)c1ccccn1	90*	·	·	·	·	·
CCC(=O)N/N=C/c1ccc(-c2ccc([N+](=O)[O-])cc2)o1	·	-6	-3	-1	-5	23
O=C1c2ccccc2NC(c2ccc(Br)o2)N1O (stereo not given)	-13	10	-7	-2	9	8
CCC(CO)Nc1ncnc2c1cnn2-c1ccc(Cl)cc1 (stereo not given)	-18	11	4	-1	-11	2
Cc1ccccc1OCC(=O)N1C2CCC1COC2	5	·	·	·	·	·
CC(C)(C)NC(=S)NN=Cc1c(Cl)cccc1Cl	0	·	·	·	·	·
O=c1c2ccccc2oc2cc(NCCCN3CCOCC3)ccc12	-14	+	-4	3	4	22
CCCCOc1ccc(-c2cc3c4nnc(SCC(=O)Nc5ccccc5F)n4ccn3n2)cc1	-16	·	·	·	·	·
SMILES	SSB-PriA inh	Mtb FBA inh	Mtb bLac sens	UGM FP inh	Rv3671c protease	GDH-TPI inh
CCCC(C)C(=O)Nc1ccc(Cl)cn1 (stereo not given)	-17	-5	-14	-1	6	31*
COc1ccc(C(=O)N/N=C/c2ccc3cccc(O)c3n2)cc1	·	-1	90	2	-12	33*
Cc1nnc(-c2ccccc2)c(=O)n1N=Cc1c(O)ccc2ccccc12	12	·	·	·	·	·
COc1ccccc1CCNC(=O)CSc1nnc2ccc(-c3ccc(F)cc3)nn12	-15	·	·	·	·	·
COC(=O)c1ccccc1-c1ccc(/C=N/NC(N)=O)o1	i	1	6	0	4	32*
CN1CCc2c(C#N)c(N3CCCCC3)nc(N3CCOCC3)c2C1	-3	·	-1	2	0	·
NS(=O)(=O)c1ccc(Nc2ccccc2)c([N+](=O)[O-])c1	-8	-5	-7	-2	-4	17
CCOC(=O)CSc1cccc2cccnc12	99*	25	-2	-4	-8	2
Cc1ccc(S(=O)(=O)N=C(Nc2nc(C)cs2)c2ccccc2)cc1	-4	·	·	·	·	·
CCOC(=O)C1=CN(Cc2cccc(F)c2)S(=O)(=O)NC1c1ccc2ccccc2c1 (stereo not given)	5	-1	·	·	·	4
O=C(NNC(=O)c1ccncc1)Nc1ccccc1	1	-2	-12	0	-3	3
O=C(NCC1CCN(Cc2ccco2)CC1)c1c(F)cccc1F	0	·	·	·	·	·
CCOc1ccc(/C=C2\SC(N3CCc4ccccc4C3)=NC2=O)cc1	-2	0	4	-2	-13	13
CC(=O)NCC(=O)N1CCC[C@H](Oc2nccnc2C#N)C1	-13	·	·	·	·	·
O=C(c1cccs1)N1CCN(C(=O)C2CC2c2cccs2)CC1 (stereo not given)	-5	·	·	·	·	·
O=C(CCCC(=O)N1CC(S(=O)(=O)c2ccc(F)cc2)C1)c1ccccc1	-11	·	·	·	·	·
Cc1cc(C)c(C(=O)/C=C/C=C/c2ccccc2)c(=O)[nH]1	10	-2	7	-1	-1	23
CCCN1CCCc2cc(CCNC(=O)c3ccccc3F)ccc21	68*	·	·	·	·	·
CCOC(=O)C1=C(C)OC(N)=C(C#N)C1c1cc(OC)c2c(c1)OCO2 (stereo not given)	-11	0	-7	1	4	15
O=C(COc1ccc2ccccc2c1)NCCOc1ccc2c(c1)OCO2	37*	·	·	·	·	·
COC(=O)Cc1cc(=O)n(-c2nc3ccccc3[nH]2)[nH]1	75*	1	-5	-1	3	8
O=C1CC(C(F)(F)F)=NN1c1ccccc1	35*	·	·	·	·	·
CSc1nc(N)c(C#N)c(-c2ccc(Cl)cc2)c1C#N	-21	4	2	0	-55	33*
Oc1cc(Nc2ccccc2)cc2cccnc12	65*	-2	99	-3	4	5
O=C(NCc1ccnc(-c2ccsc2)c1)c1ccccn1	-19	·	·	·	·	·
SMILES	SSB-PriA inh	Mtb FBA inh	Mtb bLac sens	UGM FP inh	Rv3671c protease	GDH-TPI inh
Cn1cccc1/C=N/NC(=O)CNc1ccc2ccccc2c1	i	3	96	2	6	11
CCOC(=O)c1[nH]c2ccc(OC)cc2c1NC(=O)c1cccc(OC)c1	-9	2	-6	-3	0	16
COc1ccc(-c2cnnc(N/N=C/c3ccc(O)cc3)n2)cc1	·	1	-2	0	0	34*
CCCN(CCC)CCCNC(=S)Nc1ccc2nc(N3CCN(C)CC3)cc(C)c2c1	-7	14	4	-1	6	32*
COc1cc(/C=N/NC(=O)C(=O)NCC2CCCO2)ccc1O (stereo not given)	·	-2	-5	-2	6	38*
O=C(NCC[C@H](O)c1ccoc1)c1ccccn1	-6	·	·	·	·	·
